# Screen size: about 65,000 compounds; about 980 (1.5%) were called active. Many of the other results were omitted from the sample, so actives are more common in it than they were. A number with no mark means an inactive call.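 The calls were made as follows: active = activation above the mean of all tested compounds plus 3 SD (cut at about 49% in these data); inactive = the rest.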
# Target: Nuclear receptor ROR-alpha (Homo sapiens) (UniProt P35398)
# Experiment: RORA ligand-binding domain transcriptional activation – cell-based, luminescence, primary screen (AID 560);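 also: 0% = DMSO-treated RORA cells and 100% = added signal equal to DMSO minus mock-transfected cells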
# Conditions: CHO-K1 Gal4-RORA LBD luciferase reporter, at 10 µM, active compounds read high, percent increase over mock-subtracted basal signal
# Chain of Nuclear receptor ROR-alpha (Homo sapiens) (P35398 whole entry, looked up, the tested form may be a part): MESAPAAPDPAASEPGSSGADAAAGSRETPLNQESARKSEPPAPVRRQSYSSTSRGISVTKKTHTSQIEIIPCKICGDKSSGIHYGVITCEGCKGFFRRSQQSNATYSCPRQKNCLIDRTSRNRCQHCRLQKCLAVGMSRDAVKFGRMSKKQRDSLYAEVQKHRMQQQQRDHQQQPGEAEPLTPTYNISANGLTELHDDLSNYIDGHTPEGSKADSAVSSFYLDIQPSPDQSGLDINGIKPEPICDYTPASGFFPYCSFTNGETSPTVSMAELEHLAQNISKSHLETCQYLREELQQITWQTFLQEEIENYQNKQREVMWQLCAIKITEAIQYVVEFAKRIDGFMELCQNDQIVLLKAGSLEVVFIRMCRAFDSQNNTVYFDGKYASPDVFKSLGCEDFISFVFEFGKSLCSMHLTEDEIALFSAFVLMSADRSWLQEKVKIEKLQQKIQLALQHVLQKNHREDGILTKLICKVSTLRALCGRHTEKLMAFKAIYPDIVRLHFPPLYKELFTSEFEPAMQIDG
row,SMILES,activation
1,Cn1c(COc2ccc(Cl)cc2)nc2ccccc2c1=O,7.3%
2,C#CCN1C(=O)C(O)(CC(=O)c2cc(OC)ccc2OC)c2ccccc21 (stereo not drawn),-9.4%
3,CCOC(=O)c1c(C)[nH]c(C(=O)COc2ccc3c(c2)OCO3)c1C,28.3%
4,Cc1ccc(NC(=O)CN2CCC3(O)CCCCC3C2c2ccc3c(c2)OCO3)c(C)c1 (stereo not drawn),11.9%
5,O=C(Nc1ncccn1)c1cccs1,-6.7%
6,COc1ccc(C)c2sc(=NC(=O)c3ccc(C#N)cc3)n(C)c12,84.6% (active)
7,CCc1ccc(N2CC(C(=O)NC3=NCCS3)CC2=O)cc1 (stereo not drawn),-23.3%
8,Nc1ccc(-c2nnc(-c3ccc(-c4ccccc4)cc3)o2)cc1,60.7% (active)
9,CN(C)CCSc1nc(N)c2c3c(sc2n1)COC(C)(C)C3,10.3%
10,O=C(Nc1ccon1)c1cccc(Cl)c1,-2.3%
11,COc1ccc(-c2cc3ccc(OCc4nn[nH]n4)cc3oc2=O)cc1,-23.3%
12,CCOc1cc(C(=O)Nc2ncccn2)cc(OCC)c1OCC,-3.1%
13,O=C(O)C1OC(C(=O)O)C2C1C(F)(F)C2(F)F (stereo not drawn),-1.8%
14,CCCCOc1ccc(NC(=O)CSCC(=O)OCC)cc1,-11.3%
15,Cc1nnc(SCC(=O)Nn2cnnc2)s1,2.5%
16,CCN(C(=O)CSc1ncn[nH]1)c1cccc2ccccc12,-6.5%
17,COc1ccc(-n2ncc3c(N4CCc5ccccc54)ncnc32)cc1,50.3% (active)
18,CCS(=O)(=O)n1nc(-c2ccc(OC)cc2)nc1SC,52.4% (active)
19,COC(=O)C1=C(C)Nc2ncnn2C1c1ccco1 (stereo not drawn),-4.4%
20,O=C(COC(=O)C12CC3CC(CC(C3)C1)C2)NCc1ccco1,-21.1%
21,CC1CCN(c2oc(-c3ccccc3F)nc2C#N)CC1,29%
22,O=c1oc2cc(O)ccc2cc1-c1ccc(F)cc1,61.8% (active)
23,CCn1cc(NC(=O)Nc2ccc(OC)c(OC)c2)c(C(N)=O)n1,4.9%

row,SMILES,activation
1,N#Cc1nc(Cc2ccccc2)oc1NCCc1ccccc1,54.1% (active)
2,CCc1c(C)sc(NC(=O)OC)c1C(=O)N1CCOCC1,-6.7%
3,O=c1/c(=C/c2ccc(CNS(=O)(=O)c3ccccc3)o2)sc2n1CCN=2,-17.5%
4,CC(C)C(c1nnnn1CCc1ccccc1)N1CCN(C(=O)c2ccco2)CC1 (stereo not drawn),-9%
5,O=C(Nc1nn(Cc2ccccc2F)cc1Br)c1cccs1,-5.3%
6,COc1cccc(C(=O)c2cc3ccc(O)cc3oc2=O)c1,0.2%
7,CC(NC(=O)COc1ccccc1)C(=O)NC1=NCCS1 (stereo not drawn),-14.4%
8,Cc1cccc(-c2noc(-c3ccc(F)cc3)n2)c1,31%
9,COc1ccc(C(=O)Nc2ccc3c(c2)OCO3)cc1OC,69.8% (active)
10,O=C(CSc1nc2ccccc2[nH]1)c1cccs1,56.5% (active)
11,O=C(c1cc(-c2cccs2)on1)N1CCCCC1,63.4% (active)
12,COc1ccc(OC)c(N=Cc2c(O)[nH]c3ccccc23)c1,-14.1%
13,C=C(C)Cn1c(SCC(=O)NCc2ccco2)nc2sc3c(c2c1=O)CCC3,-4%
14,O=C(NCCN1CCOCC1)[C@H](Cc1ccccc1)N1C(=O)c2ccccc2C1=O,3.1%
15,CCNC(=O)CN(c1ccc(C)cc1)S(=O)(=O)c1ccc(SC)cc1,-24%
16,O=C(Nc1ccc(Cl)cn1)c1cnn2cccnc12,62% (active)
17,O=C(c1ccco1)N(Cc1nc2ccccc2c(=O)[nH]1)C1CCCC1,-21.9%
18,Cc1ccc(C)c(NC(=O)C2CCCN2C(=O)OC(C)(C)C)c1 (stereo not drawn),-9%
19,CCOCCCNS(=O)(=O)Cc1ccccc1,-16.2%
20,Cc1cc(NC(=O)c2cnn3cccnc23)n(-c2ccccc2)n1,10%
21,O=C(CN1CCOCC1)N1CCCc2c1c(=O)oc1ccc(OCc3ccccc3)cc21,-15.9%
22,CC1CCC(NC(=O)c2ccc(N3CCCC3=O)cc2)CC1 (stereo not drawn),61.7% (active)
23,Cc1ccsc1C(=O)OCC(=O)c1cc(C)n(CC2CCCO2)c1C (stereo not drawn),-85.1%

row,SMILES,activation
1,CC(=O)c1c(N)n(C)c(=O)n(C)c1=O,-5.2%
2,C=CCSc1nc2ccccc2[nH]1,6.3%
3,COc1cc(C2C(C#N)=C(N)Oc3n[nH]c(-c4ccccn4)c32)cc(OC)c1OC (stereo not drawn),7.4%
4,CC(=O)CSc1nnc(CSc2ncccn2)n1C1CCCCC1,-9.7%
5,Cc1cc(C)c2c(c1)cc(C)c1nnc(SCC(=O)Nc3cc(C)on3)n12,44.5%
6,CCC(=O)Oc1cccc(C(=O)Nc2ccc(-c3nnc(-c4ccco4)o3)cc2)c1,112% (active)
7,O=C(O)C1CCCCC1C(=O)Nc1ccc(Cl)cc1 (stereo not drawn),-6.2%
8,CCS(=O)(=O)n1nc(-c2ccccc2)nc1SCc1ccccc1,32.6%
9,Brc1ccc(Nc2c3c(nc4ncnn24)CCC3)cc1,-16.4%
10,COc1ccc(OCCCON2C(=O)c3ccccc3C2=O)cc1,-11.1%
11,COC(=O)c1ccc(NC(=O)c2ccco2)cc1,77.4% (active)
12,COc1ccc(N=Cc2c(O)[nH]c3ccccc23)cc1OC,55.7% (active)
13,O=C(CCn1c(=O)oc2ccccc21)Nc1ccon1,8.2%
14,Cc1ccc(OCC(=O)Nc2ccc(-c3nnc(-c4ccco4)o3)cc2)cc1,20.8%
15,Fc1c(F)c(C(F)(F)F)c(F)c(F)c1N1CCN(c2ccc3nnc(C(F)(F)F)n3n2)CC1,-6.8%
16,Cn1nnc(NC(=O)CSc2ncn[nH]2)n1,-7.4%
17,COCCCNC(=O)Cn1cc(C(=O)C2CC2)c2ccccc21,7.7%
18,O=C(NCc1cn2ccsc2n1)Nc1ccc(Cl)cc1,10.4%
19,COc1cccc2sc(Nc3nc(C)c(C(C)=O)s3)nc12,39.6%
20,COC(=O)c1sc(NC(=O)c2ccc(OC)cc2OC)nc1C,-38.1%
21,O=C(Nc1ccc(Cl)cc1)c1ccsn1,59.5% (active)
22,Cn1c(SCC(=O)c2cccs2)nnc1-c1ccco1,20.4%

# Source: PubChem BioAssay AID560 (The Scripps Research Institute Molecular Screening Center, 2006)
